Here are results for 56 molecules from PubChem BioAssay AID1851 (National Center for Advancing Translational Sciences (NCATS), 2009).

For orientation: AC50 means the midpoint of the concentration-response curve, whichever way the signal moves.

Molecules are shown by their SMILES. Hit rate of the full screen: of about 16,000 compounds, about 4,000 (25%) were called active. About 26% were inconclusive and are not listed. The list is a sample of the results. Unmarked numbers belong to inactive results. Calls follow the shape of the dose curve; as a rule, active = well fitted curve in the direction sought with a large enough effect; inconclusive = small, poorly fitted or top-dose-only effect, or effect the other way; inactive = no such curve, though single readings can be large or run the other way. Square brackets hold non-standard residues; d marks the D form. Peptide text beside a SMILES is read from it.
% is scaled to controls: 0 for no effect and ±100 for the full control effect.

In this assay the target is Cytochrome P450 2C9 (Homo sapiens) (UniProt P11712). The experiment in a line: Cytochrome panel assay with activity outcomes. Conditions: recombinant CYP, pro-luciferin dealkylation, luminescence, p450-cyp2c9; series mostly up to 57.1 µM.
Sequence of Cytochrome P450 2C9 (Homo sapiens) (P11712 whole entry, looked up): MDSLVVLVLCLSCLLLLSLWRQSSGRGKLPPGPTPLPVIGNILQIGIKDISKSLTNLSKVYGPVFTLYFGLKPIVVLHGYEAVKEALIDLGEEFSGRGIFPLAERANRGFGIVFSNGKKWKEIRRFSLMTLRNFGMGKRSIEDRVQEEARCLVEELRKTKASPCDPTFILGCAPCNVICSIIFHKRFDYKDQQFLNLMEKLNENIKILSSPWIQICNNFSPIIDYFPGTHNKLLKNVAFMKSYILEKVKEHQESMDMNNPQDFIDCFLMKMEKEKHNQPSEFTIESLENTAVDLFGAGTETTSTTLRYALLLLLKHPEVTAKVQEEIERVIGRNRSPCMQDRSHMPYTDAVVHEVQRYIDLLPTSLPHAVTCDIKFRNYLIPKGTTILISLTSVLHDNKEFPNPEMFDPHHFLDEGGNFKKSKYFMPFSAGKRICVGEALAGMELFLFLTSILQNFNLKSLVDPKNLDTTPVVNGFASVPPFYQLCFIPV
As to `CCCCc1c(O)nc(SCCN(C)C)n(-c2ccccc2)c1=O`, the AC50 result is “inactive”.

In the case of `CCNc1ncc2nc(-c3cc(F)cc(F)c3)c(=O)n(-c3ccccc3)c2n1`, the AC50 entry was “inactive”.

Take `C/C(=N\N=C1\NC(=O)CC(C(=O)O)S1)c1cccs1` (stereo unspecified): the AC50 result is “inactive”.

Turning to `O=C(c1cccc(F)c1)N1CCC[C@@]2(CCN(c3ccccc3)C2)C1`, the AC50 entry was “inactive”.

Take `C=CCn1c(SCC(=O)N2CCc3ccccc3C2)nc2ccccc2c1=O`: the concentration at half-maximal activity (AC50) is 0.2 µM (active).

Regarding `Cc1ccc(N=CC2=C(O)CC(c3ccco3)CC2=O)cc1` (stereo unspecified), the AC50 is 8.91 µM (active).

As to `COc1cc(N)c(Cl)cc1C(=O)CCC1CCN(CCNS(C)(=O)=O)CC1`, the AC50 was 0.251 µM (active).

`O=C(O)CCCCCNC(=O)c1ccccc1Br`: the AC50 result is “inactive”.

Consider `Cc1ccc(S(=O)(=O)/C=C\C#N)cc1`, for which the AC50 is 12.6 µM (active).

Consider `CC(=O)C=NCC(=O)O`, for which the activity, negative = inhibition is -1.6% [at 11.4 µM].

For the molecule `CCSc1nnc(NC(=O)CSc2nc3c(cc2C#N)CCCC3)s1`, the AC50 is 2.51 µM (active).

`Cc1cccc(C(=O)NCN2CCN(c3ccccc3C#N)CC2)c1`: the AC50 result was “inactive”.

As to `COc1cc(C2SCCCCCCCCCCSC(c3ccc(O)c(OC)c3)SCCCCCCCCCCS2)ccc1O` (stereo unspecified), the activity, negative = inhibition is 10.3% [at 11.4 µM].

Regarding `CCCN(CCC)CCCNC(=O)c1cc2cc3ccc(OC)cc3nc2o1`, the AC50 entry is “inactive”.

With `C=CCOc1ccc2cccc(/C=N/NC(=O)c3cc4cc([N+](=O)[O-])ccc4s3)c2c1`, the AC50 result was “inactive”.

With `ON(CCc1ccccn1)Cc1ccccc1`, the activity, negative = inhibition is -2.37% [at 11.4 µM].

On to `CCCCCCCCCCCCCCC[C@H](O)[C@H](N)CO`, for which the AC50 entry was “inactive”.

Turning to `CCOC(=O)c1c(-c2ccc(OC)cc2)csc1NC(=O)CCN1C(=O)c2ccccc2C1=O`, the AC50 is 1.41 µM (active).

Consider `CCOC(=O)N1CCN(S(=O)(=O)c2ccc(C(=O)Nc3ccc(F)cc3F)cc2)CC1`, for which the AC50 was 15.8 µM (active).

`CSCC[C@H](C=O)NC(=O)[C@H](CC(C)C)NC(=O)[C@H](CC(C)C)NC(C)=O` (Ac-Leu-Leu-[dM]-aldehyde): the AC50 entry is “inactive”.

Turning to `CCCC(=O)Nc1nc(-c2ccc3c(c2)CCN3S(C)(=O)=O)cs1`, the AC50 entry is “inactive”.

In the case of `Cc1cc(C(=O)N/N=C/c2cccc(OC(=O)c3ccco3)c2)n[nH]1`, the AC50 is 11.2 µM (active).

For the molecule `CN(C)S(=O)(=O)Oc1ccc(Cl)cc1C(=O)Nc1cccc(C(F)(F)F)c1`, the AC50 is 7.94 µM (active).

For `C[C@@]1(C(=O)O)NCCc2cc(O)c(O)cc21`, the AC50 result is “inactive”.

In the case of `CCN1C(=O)/C(=C2\SC(=S)N(CCCOC)C2=O)c2ccccc21`, the AC50 is 0.794 µM (active).

Regarding `Nc1c2c(=O)oc(-c3ccccc3)cc2nn1-c1ccccc1`, the AC50 is 10 µM (active).

Take `CC(Sc1nnc(Cc2cccs2)n1C1CCCCC1)C(N)=O` (stereo unspecified): the AC50 result was “inactive”.

`CCOc1ccc(Cl)cc1CNCCNCCO`: the AC50 entry was “inactive”.

On to `COc1cccc(NC(=O)CSc2nc3ccccc3cc2Cc2ccccc2)c1`, for which the AC50 is 6.31 µM (active).

As to `CCCNC(=O)OC[C@@H]1O[C@H](CCO/N=C\[C@@H](C)[C@H](OCc2ccccc2)C(C)C)C=C[C@@H]1Oc1ccc(OC)cc1`, the activity, negative = inhibition is -22.3% [at 11.4 µM].

For the molecule `CC(C)(C)CC(C)(C)c1ccc(O)c(C[N+](C)(C)[O-])c1`, the activity, negative = inhibition was 0.733% [at 11.4 µM].

For `CCc1ccc(OCC(=O)NNC(=O)CSc2ncnc3sc(C)c(C)c23)cc1`, the AC50 entry is “inactive”.

Regarding `CO[C@@H]1/C=C\O[C@]2(C)Oc3c(C)c(O)c4c(O)c(cc(O)c4c3C2=O)NC(=O)/C(C)=C\C=C/[C@H](C)[C@@H](O)[C@H](C)[C@H](O)[C@H](C)[C@H](OC(C)=O)[C@@H]1C`, the activity, negative = inhibition was -6.49% [at 11.4 µM].

Take `Cc1cccc(CNc2nc(-c3cccnc3)nc3ccccc23)c1`: the activity, negative = inhibition was -13% [at 2.29 µM].

Regarding `O=C(N/N=C/c1ccc(Cl)cc1Cl)c1cccc(F)c1`, the AC50 is 15.8 µM (active).

Turning to `O=C(O)c1ccc2c3c1cccc3c(=O)n1c3ccccc3nc21`, the AC50 was 0.158 µM (active).

With `O=c1[nH]c(SCc2c(Cl)c(Cl)c(Cl)c(Cl)c2Cl)nc(=S)[nH]1`, the AC50 was 1.26 µM (active).

With `C=Cc1c(C)c2cc3nc(cc4[nH]c(cc5nc(cc1[nH]2)C(C)=C5CCC(=O)O)c(CCC(=O)OC)c4C)[C@@]1(C)C3=CC=C(C(=O)OC)[C@H]1C(=O)OC` (tested in a mixture with another compound), the AC50 was 1.26 µM (active).

Regarding `CCOC(=O)c1ccc(Nc2nc(=O)c3cccnc3s2)cc1`, the AC50 was 7.94 µM (active).

On to `Cc1ccc(CSC(N)=Nc2ccccc2)cc1C`, for which the activity, negative = inhibition was 7.44% [at 11.4 µM].

On to `O=C(Nc1ccccc1)N1CC2(CCN(C(=O)c3ccco3)CC2)C1`, for which the AC50 entry was “inactive”.

Consider `O=C(NCCc1ccccc1)C(=O)NCC1(c2ccccc2)CCCC1`, for which the AC50 result is “inactive”.

Regarding `Cc1ccc(Nc2ncccc2C(=O)NCc2cccs2)c(C)c1`, the AC50 was 15.8 µM (active).

For `CCOc1cc(S(=O)(=O)N(Cc2ccccc2)Cc2ccccc2)c(OCC)cc1-n1cnnn1`, the AC50 was 7.94 µM (active).

As to `COC(=O)[C@@]1(Cc2ccccc2)[C@H]2c3cc(C(=O)N4CCCC4)n(Cc4c(CO)[nH]cc(C)c4=O)c3C[C@H]2CN1C(=O)c1ccccc1`, the AC50 is 1 µM (active).

On to `CCC/C=C(\CCC)C(NC(=O)Cc1ccccc1)c1ccc(C(=O)OC)cc1` (stereo unspecified), for which the AC50 was 10 µM (active).

On to `O=C(CSCc1ccccc1Cl)NN1C(=O)c2ccccc2C1=O`, for which the AC50 was 3.98 µM (active).

`COc1ccc2c(c1)CCc1sc(NC(=O)c3ccc(C)cc3)nc1-2`: the AC50 was 5.01 µM (active).

With `COc1cccc(Cn2c(=O)c(-c3ccc(Cl)cc3)nc3cnc(N4CCN(C)CC4)nc32)c1`, the AC50 entry was “inactive”.

As for `N#Cc1c(NC(=O)C2CC(c3ccccc3Cl)=NO2)sc2c1CCC2` (stereo unspecified), the AC50 is 0.708 µM (active).

As to `COC(=O)[C@@]1(Cc2ccc(OC)cc2)[C@H]2c3cc(C(=O)N4CCCC4)n(CCCNc4ncc(C(F)(F)F)cc4Cl)c3C[C@H]2CN1C(=O)c1ccccc1`, the AC50 is 7.94 µM (active).

`CC(C)CN1CCCC2(CCN(S(=O)(=O)c3ccccc3)CC2)C1`: the AC50 result was “inactive”.

With `Cn1nc(C(=O)NC2CCCCC2)c2ccccc2c1=O`, the AC50 is 7.94 µM (active).

Consider `N[C@H](C(=O)O)[C@@H]1C[C@@H]1C(=O)O`, for which the AC50 result was “inactive”.

As to `C[C@@H](C(=O)Nc1ccc2ccccc2c1)[C@@H]1C[C@@]1(C)[C@@H](NC(=O)OCc1ccccc1)c1ccccc1`, the AC50 result was “inactive”.

For the molecule `Cc1n[nH]c(C)c1N=Nc1cc(Cl)ccc1Cl`, the AC50 result was “inactive”.
